Assay outcomes: PubChem, several laboratories
PG9 Ab binder – binds the HIV-1 gp120 antibody PG9; inhibition, % at 6.7 µM; TR-FRET gp120-PG9 antibody binding; AID 624416; 0.43% of 360,000 active; in the data active = inhibition above about 8.5%
PP1 inh – PP1-alpha (human) inhibition in PP5 counter-screen | purified PP1alpha, OMFP fluorescence | inhibition, % at 6.7 µM | 0.9% of 320,000 active | AID 2235;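 active = inhibition above the mean inhibition of all tested compounds plus 3 SD, computed separately for each screening campaign, cut at about 15% in these data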
PP5 inh – PP5 (human) phosphatase inhibition | P53041 | purified PP5c, OMFP substrate fluorescence | inhibition, % at 6.7 µM | 0.18% of 320,000 active;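 active = inhibition above the campaign's mean inhibition across all tested compounds plus 3 SD, cut at about 9.5% in these data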;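 note: 0% = DMSO only and 100% = 100 µM cantharidin control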
JMJD2C inh – human JMJD2C demethylase inhibition; Q9H3R0; GST-JMJD2C(1-420) H3K9me3 demethylation, DELFIA europium; inhibition, % at 2.35 µM; 0.069% of 330,000 active;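 active = more than half of a compound's replicate wells show inhibition beyond 50%, single wells judged on their own value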;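 note: signal counts dimethyl H3K9 product captured on neutravidin plate; 0% = median of DMSO wells and 100% = 0.3 times that DMSO median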
Target sequence (Q9H3R0 1-420 limits assumed): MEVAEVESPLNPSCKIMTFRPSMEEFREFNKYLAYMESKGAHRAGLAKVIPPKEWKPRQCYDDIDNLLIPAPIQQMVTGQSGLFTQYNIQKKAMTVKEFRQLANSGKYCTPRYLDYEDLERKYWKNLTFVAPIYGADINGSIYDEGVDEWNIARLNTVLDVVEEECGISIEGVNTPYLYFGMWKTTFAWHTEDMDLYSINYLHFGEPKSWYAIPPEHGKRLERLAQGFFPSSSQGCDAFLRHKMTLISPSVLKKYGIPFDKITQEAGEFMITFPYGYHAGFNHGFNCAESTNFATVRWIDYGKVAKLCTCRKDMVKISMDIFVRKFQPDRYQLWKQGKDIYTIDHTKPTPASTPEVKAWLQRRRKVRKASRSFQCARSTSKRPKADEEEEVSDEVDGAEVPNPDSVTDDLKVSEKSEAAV
Rev-erbA mod – modulators of human Rev-erb alpha DNA binding | P20393 | Rev-erbα–FITC-DNA binding, fluorescence polarization, 90 min | activity, % at 10 µM | 0.79% of 370,000 active;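 active = activity above about 14%, limit read from the data; passing the limit was not always enough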;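 note: 0% = DMSO wells with 35 nM protein and 100% = DMSO wells with 750 nM protein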
proKLK7 act – activates the human kallikrein-7 zymogen; P49862; purified proKLK7, EDANS-DABCYL substrate fluorescence; 100% is mature enzyme control, 0% vehicle; activation, % at 7 µM; 0.9% of 370,000 active;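 active = activation above the mean of all tested compounds plus 3 SD, computed per campaign excluding outliers beyond control limits, cut at about 13% in these data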
proKLK7 act conf – confirmation of human kallikrein-7 zymogen activators. purified proKLK7, EDANS-DABCYL substrate fluorescence; scaled: vehicle 0, mature enzyme 100. activation, % at 7 µM. shares compounds with proKLK7 act. 68% of 3,200 active. AID 686949;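 active = activation, as change over the incubation, above the mean of all tested compounds plus 3 SD, cut at about 13% in these data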
EDANS interfere – optically interferes with EDANS-DABCYL signal, flagging KLK7 hits; shares compounds with proKLK7 act; EDANS-DABCYL substrate fluorescence interference, no enzyme, 4 h; solvent 0%, active enzyme control 100%; activation, % at 7 µM; 80% of 3,200 active; AID 686952;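 active = activation above the all-compound mean plus 3 SD, ignoring values outside control-based bounds, cut at about 4.8% in these data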;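 note: value is the 4 h activation minus the activation read at time zero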
EDANS interf – optically interferes with EDANS-DABCYL fluorescence, kallikrein-7 activator counter-screen; 20% of 250 active; EC50, µM; EDANS-DABCYL peptide fluorescence interference, no enzyme; shares compounds with proKLK7 act;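 active = compounds that raise the fluorescence signal in this interference counterscreen, with EC50 at or below 10 µM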;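 note: intact quenched peptide substrate alone read at 355 nm excitation and 520 nm emission; signal is fluorescence gain from T0 to T4 after four hours at room temperature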
* = called active by the depositor; . = not tested or not shown; ! = not active in a repeat. Sampled rows, rich in hits. Any-hit rate of the full collection: about 2.8%.

SMILES	PG9 Ab binder	PP1 inh	PP5 inh	JMJD2C inh	Rev-erbA mod	proKLK7 act	proKLK7 act conf	EDANS interfere	others
Cc1ccc(Cn2c(=N)c(C(=O)NCC3CCCO3)cc3c(=O)n4ccccc4nc32)cc1 (centres undefined)	0	-2	1	-2	-6	-1	.	.
Cn1c(=O)c2nc(NCc3ccccc3)cnc2n(C)c1=O	0	-1	0	-8	4	15*	30*	40*
CNC(C)C#Cc1ccc2oc3cccc(OC)c3c(=O)c2c1 (centres undefined)	-2	1	4	2	-17	34*	8	12*
CN1CCN(C(=O)c2cc3nc(-c4ccco4)cc(C(F)(F)F)n3n2)CC1	-1	-1	1	8	10	30*	17*	11*	EDANS interf=>70
COC(=O)C(Cc1ccc(O)cc1)NS(=O)(=O)Cc1ccccc1 (centres undefined)	2	.	.	.	1	0	.	.
N#Cc1ccc(C(=O)Oc2coc(CSc3ncccn3)cc2=O)cc1	.	.	.	.	0	.	.	.
CC(Oc1ccc2cc(-c3ccccc3)c(=O)oc2c1)C(=O)NCC1CCC(C(=O)O)CC1 (centres undefined)	2	0	3	5	-7	64*	65*	77*
Cc1ccc(OCCNC(=O)[C@@H](Cc2ccccc2)NC(=O)[C@H]2O[C@@H](n3ccc(=O)[nH]c3=O)[C@H](O)[C@@H]2O)cc1C	-1	.	.	.	-5	0	.	.
CCc1c(C)c2cc(Cl)c(O)c(CN3CCCC3)c2oc1=O	-1	.	.	18	-5	37*	68*	69*
CCOc1nc(-c2ccc(OC)cc2)ccc1-c1noc(-c2ccncc2)n1	-1	.	.	.	-2	0	.	.
N#C/C(=C\c1ccccc1C(=O)O)c1nc2ccccc2[nH]1	-1	-3	2	-33	-2	-1	.	.
CCOC(=O)N1CCN(S(=O)(=O)c2ccc(C(=O)Nc3nnc(C)o3)cc2)CC1	-1	7	1	-5	-7	0	.	.
CCc1c(-c2ccc(Br)cc2)ncn1CCc1ccccc1OC	1	.	.	.	-3	0	.	.
Cc1cc(OC(C)C(=O)NCC2CCC(C(=O)O)CC2)c2c(C)cc(=O)oc2c1 (centres undefined)	1	-1	2	-27	-2	13*	12	12*
COc1ccc(C[C@H]2CN3C(=NC[C@@H]3C(C)C)N2C[C@H](C)NC(=O)c2ccc(C)c(Br)c2)cc1	0	3	-5	0	3	0	.	.
Cc1nc(SCC(=O)CC(=O)OC(C)C)c(C#N)c(C)c1C	1	1	0	-9	6	40*	63*	57*
CC(C)C[C@H](NC1(C(=O)NC2CCCCC2)CCCCC1)C(=O)NCC(c1ccccc1)c1ccccc1	.	.	.	.	-3	.	.	.
O=C(COC(=O)c1ccccc1NCCO)NCC1CCCCC1	1	-1	2	21	-4	21*	5	5.2*
CCC(=O)OC1(C)C(=O)C=C2C=C(c3ccsc3)OC=C2C1=O (centres undefined)	.	0	2	12	.	.	.	.
Nc1nc2ncccn2c1-c1ccc(F)cc1	-2	.	.	.	-3	9	.	.
Cc1cc(=O)oc2c(C)c(OC(=O)c3ccco3)ccc12	-1	-1	-1	-10	-3	85*	601*	620*
COc1ccccc1CNC(=O)N(CCc1c(C)[nH]c2ccccc12)Cc1cccs1	.	.	.	.	-5	0	.	.
COc1cc(/C=C/c2cc[n+](C)cc2)ccc1OCC(=O)Nc1ccccc1	0	1	1	-3	-3	24*	28*	25*
N#Cc1nc(-c2ccc(OCc3ccccc3Cl)cc2)oc1NCCCn1ccnc1	.	3	-6	-15	.	.	.	.
CC1CCN(C(=O)COC(=O)c2ccccc2NCCO)CC1	-1	.	.	.	-3	21*	26*	22*
SMILES	PG9 Ab binder	PP1 inh	PP5 inh	JMJD2C inh	Rev-erbA mod	proKLK7 act	proKLK7 act conf	EDANS interfere	others
CCOC(=O)c1nn(-c2ccc3c(c2)CCN3C(C)=O)cc1O	-1	-1	3	-1	-1	175*	-4	19*
COC(=O)/C=C1\OC(C)c2ccccc21 (centres undefined)	-3	.	.	.	3	0	.	.
C=C1C2CCC(C2)C1(C)C (centres undefined)	.	.	.	.	-1	.	.	.
CCn1ncc(Br)c1C(=O)Nc1ccccc1OC	-2	1	1	4	-2	0	.	.
Cc1ccc(S(=O)(=O)NC(C(=O)Oc2cc3oc(=O)cc(C)c3cc2Cl)C(C)C)cc1 (centres undefined)	1	4	2	7	-1	104*	173*	102*
CCCCN=C(N)NC(=O)c1ccccc1	.	.	.	.	4	0	.	.
CNC(=S)NNC(=O)c1cccn(Cc2ccc(Cl)c(Cl)c2)c1=O	0	-3	1	1	4	21*	31*	34*
COCCN(CCOC)Cc1cc(=O)oc2cc3c(cc12)CCC3	-1	0	2	-3	0	-2	.	.
COC(=O)CSc1nc(N)c(C#N)c(-c2ccc(O)cc2)c1C#N	-1	1	1	7	-5	1	.	.
O=C(O)CCC(=O)c1cccc2ccccc12	1	-5	2	3	-7	1	.	.
COc1ccc(C(=O)Oc2ccc3oc(=O)sc3c2)cc1	0	4	-2	3	3	0	.	.
COc1ccc2ccccc2c1C=NNC(=O)c1cc(-c2ccc(C)c(C)c2)n[nH]1	.	.	.	.	-16	49*	22*	15*	EDANS interf=>69
N#Cc1cc2c(=O)n3ccccc3nc2n(-c2ccccc2Cl)c1=O	1	-4	3	4	7	31*	32*	36*
COC(=O)C(C)Oc1ccc2cc(-c3ccccc3)c(=O)oc2c1 (centres undefined)	2	-4	3	-14	-5	16*	64*	44*	EDANS interf=>70
CCn1c2ccccc2c2cc(NC(=O)COC(=O)c3cc(F)ccc3F)ccc21	.	.	.	.	13	-1	.	.
